According to PubChem BioAssay (Tox21):
Where “and” joins values, the source holds several entries; their conditions need not be identical. Equal values may be shown once. Results filed as inconclusive are left out. Calls of active or inactive are those of the source. Unless noted, calls follow the shape of the dose curve; as a rule, active = well fitted curve in the direction sought with a large enough effect in the repeat runs; inconclusive = weak or mixed curves; inactive = no such curve, though single readings can be large; an effect the other way counts as inactive or inconclusive.

Legend:
[1] = A CellTox Green Cytotoxicity Assay to monitor cytotoxicity in HEK293 cells - 32 hour (AID 1224881); also: nearly all actives have a fitted effect of over 40% in size; also: potency is read from the fitted curve at half-maximal effect
Procedure, shortened: (§1)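 Read-out: fluorescence of a cell-impermeant cyanine dye staining DNA of dead cells, proportional to cytotoxicity. HEK293, 600 cells/well with reagent, compound (23 nL DMSO) added after 5 h; reads at 0, 8, 16, 24, 32, 40 h.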

[2] = A CellTox Green Cytotoxicity Assay to monitor cytotoxicity in HepG2 cells - 0 hour (AID 1224882); also: nearly all actives have a fitted effect of over 35% in size
Procedure, shortened: (§2)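 HepG2, 600 cells/well premixed w/ CellTox Green; 5 h settle, 37 C/5% CO2; pintool cpd add (DMSO); 37 C, 40 h; fluorescence read at 0, 8, 16, 24, 32, 40 h.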

[3] = A CellTox Green Cytotoxicity Assay to monitor cytotoxicity in HepG2 cells - 32 hour (AID 1224883); also: nearly all actives have a fitted effect of over 50% in size; also: potency is read from the fitted curve at half-maximal effect
Procedure, shortened: as §2

[4] = A CellTox Green Cytotoxicity Assay to monitor cytotoxicity in HEK293 cells - 8 hour (AID 1224884); also: nearly all actives have a fitted effect of over 35% in size; also: potency is read from the fitted curve at half-maximal effect
Procedure, shortened: as §1

[5] = qHTS RealTime-Glo MT Cell Viability Assay in HEK293 cells - 24 hour (AID 1224886); also: nearly all actives have a fitted effect of over 50% in size; also: potency is read from the fitted curve at half-maximal effect
Procedure, shortened: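 Reads taken at 0, 8, 16, 24, 32 and 40 h from the same wells. HEK293 cells (600/well) carried RealTime-Glo reagents from seeding, with compound added after a 5 h settle at 37 C.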

[6] = qHTS RealTime-Glo MT Cell Viability Assay in HEK293 cells - 8 hour (AID 1224887); also: nearly all actives have a fitted effect of over 50% in size; also: potency is read from the fitted curve at half-maximal effect
Procedure, shortened: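 Luminescence readout at each listed time point; HEK293, 600 cells/well, RealTime-Glo MT reagent added with cells; compounds pinned (23 nL in DMSO) after 5 h at 37 C; continuous culture at 37 C.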

[7] = A CellTox Green Cytotoxicity Assay to monitor cytotoxicity in HEK293 cells - 16 hour (AID 1224888); also: nearly all actives have a fitted effect of over 35% in size; also: potency is read from the fitted curve at half-maximal effect
Procedure, shortened: as §1

[8] = qHTS RealTime-Glo MT Cell Viability Assay in HepG2 cells - 0 hour (AID 1224889); also: nearly all actives have a fitted effect of over 50% in size; also: potency is read from the fitted curve at half-maximal effect
Procedure, shortened: (§3)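 HepG2 suspension premixed with RealTime-Glo reagents is plated at 600 cells per well and left 5 h at 37 C/5% CO2. Compounds in DMSO then go in, and bioluminescence reflecting viable cell number is recorded over 40 h.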

[9] = A CellTox Green Cytotoxicity Assay to monitor cytotoxicity in HepG2 cells - 8 hour (AID 1224890); also: nearly all actives have a fitted effect of over 45% in size
Procedure, shortened: as §2

[10] = qHTS assay to identify small molecule antagonists of the estrogen receptor alpha (ER-alpha) signaling pathway using the BG1 cell line in the presence of 0.1 nM 17-beta-estradiol - cell viability counter screen (AID 1259241); also: nearly all actives have a fitted effect of over 40% in size; also: potency is read from the fitted curve at half-maximal effect
Procedure, shortened: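 VM7Luc4E2 cells (endogenous full-length ER-alpha, 4xERE-luciferase), cultured 5 days in charcoal-stripped serum, exposed to compounds with 0.1 nM 17beta-estradiol (final) for 22 hr at 37C. Viability read in same wells as live-cell protease fluorescence after 30 min.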

[11] = qHTS assay to identify small molecule antagonists of the androgen receptor (AR) signaling pathway using the MDA cell line in the presence of 0.5 nM R1881 - cell viability counter screen (AID 1259242); also: nearly all actives have a fitted effect of over 45% in size; also: potency is read from the fitted curve at half-maximal effect
Procedure, shortened: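 Live-cell protease fluorescence, CellTiter-Fluor, 30 min at 37C. Cells: MDA-kb2, 3,000/well, preincubated 5 hr. Compounds plus 0.5 nM R1881 final, 16 hr, 37C, 0% CO2.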

[12] = qHTS assay to identify small molecule HDAC inhibitors (AID 1259364);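 also: wild-type HCT-116 cells with endogenous class I/II HDAC activity; top concentration of the series differs between compounds; nearly all actives have a fitted effect of over 45% in size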
Procedure, shortened: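 HCT-116 (wild type), 1,500 cells/well, overnight; compound 2 hr 37C 5% CO2; HDAC-Glo I/II reagent 30 min RT; luminescence readout.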

[13] = qHTS assay to identify small molecule HDAC inhibitors - cell viability counter screen (AID 1259365)
Procedure, shortened: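 Wild-type HCT-116 cells, 1,500/well, cultured overnight, then compound-treated 2 h at 37 C. Viability measured as ATP luminescence with CellTiter-Glo after 30 min at room temperature.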

[14] = qHTS assay to identify small molecule agonists of the sonic hedgehog signaling (Shh) pathway (AID 1259368; calls by dose curve;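 also: NIH/3T3-derived 3T3Gli1-Luc cells carrying a stable Gli1-driven firefly luciferase reporter; series mostly up to about 92 µM; nearly all actives have a fitted effect of over 15% in size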)
Procedure, shortened: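 Read-out: firefly luciferase luminescence from a Gli1 response element reporter stably integrated in NIH/3T3-derived 3T3Gli1-Luc cells, measured 30 min at room temperature after reagent addition. Compound exposure lasted 24 hr at 37 C, 5% CO2.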

[15] = qHTS assay to identify small molecule agonists of the sonic hedgehog signaling (Shh) pathway - cell viability counter screen (AID 1259366); also: nearly all actives have a fitted effect of over 50% in size; also: potency is read from the fitted curve at half-maximal effect
Procedure, shortened: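 NIH/3T3-derived Gli1-Luc reporter cells, 2,000 per well, received compound after 4 h and were treated about 23 h at 37C. Viability measured in the same wells by CellTiter-Fluor fluorescence after 1 h.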

[16] = molecular target: Estrogen receptor (Homo sapiens) (UniProt P03372); test: qHTS assay to identify small molecule antagonists of the estrogen receptor alpha (ER-alpha) signaling pathway using the BG1 cell line in the presence of 0.1 nM 17-beta-estradiol (AID 1259244); also: nearly all actives have a fitted effect of over 50% in size; also: potency is read from the fitted curve at half-maximal effect
Estrogen receptor (Homo sapiens), sequence (P03372 whole entry, looked up): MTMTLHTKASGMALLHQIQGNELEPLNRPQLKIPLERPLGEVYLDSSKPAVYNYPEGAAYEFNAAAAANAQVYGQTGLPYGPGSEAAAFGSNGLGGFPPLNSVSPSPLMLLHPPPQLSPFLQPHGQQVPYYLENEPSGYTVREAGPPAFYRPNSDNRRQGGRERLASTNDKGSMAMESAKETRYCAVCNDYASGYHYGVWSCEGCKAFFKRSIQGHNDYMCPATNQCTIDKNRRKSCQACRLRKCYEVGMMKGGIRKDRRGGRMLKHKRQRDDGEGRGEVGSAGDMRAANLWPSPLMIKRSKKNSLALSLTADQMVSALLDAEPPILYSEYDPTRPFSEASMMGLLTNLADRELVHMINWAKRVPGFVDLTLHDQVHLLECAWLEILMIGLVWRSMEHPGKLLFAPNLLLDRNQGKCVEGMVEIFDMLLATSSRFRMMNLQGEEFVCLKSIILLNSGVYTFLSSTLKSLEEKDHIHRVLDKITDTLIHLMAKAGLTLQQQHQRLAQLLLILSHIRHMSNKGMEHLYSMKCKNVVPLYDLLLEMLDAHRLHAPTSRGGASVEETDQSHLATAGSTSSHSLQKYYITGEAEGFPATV
Procedure, shortened: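 Luminescence after ONE-Glo (30 min, room temperature) measured ERE-luciferase activity in VM7Luc4E2 cells treated 22 h with compound and 0.1 nM final 17beta-estradiol as stimulator.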

[17] = qHTS assay to identify small molecule phospholipidosis (PLD) inducers (AID 1259344; active = well fitted curve in the direction sought with a large enough effect; an effect the other way counts as inactive or inconclusive)
Procedure, shortened: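 Cells (HepG2, 900 per well) attach for 4 h, receive LipidTOX Red and compound together, incubate 24 h at 37 C, are fixed 30 min with paraformaldehyde/Hoechst, then imaged at one site per well.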

[18] = qHTS assay to identify small molecule antagonists of the sonic hedgehog signaling (Shh) pathway - cell viability counter screen (AID 1259367); also: nearly all actives have a fitted effect of over 55% in size
Procedure, shortened: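 Cytotoxicity was assessed in parallel with Shh reporter activity by measuring live-cell protease fluorescence (CellTiter-Fluor) in NIH/3T3 cells stably carrying Gli1-Luc, treated with compound under conditioned medium stimulation for 23 hr plus 1 hr reagent incubation.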

[19] = qHTS RealTime-Glo MT Cell Viability Assay in HepG2 cells - 16 hour (AID 1224885); also: nearly all actives have a fitted effect of over 50% in size
Procedure, shortened: as §3
% is scaled to controls: 0 for no effect and ±100 for the full control effect.

CC(=O)[C@H]1CC[C@H]2[C@@H]3CCC4=CC(=O)CC[C@]4(C)[C@H]3CC[C@]12C
inactive: Potency [2] | Potency [4] | Potency [7] | Potency [9] | Potency [10] | Potency [11] | Potency [12] | Potency [13] | Potency [14]
active: Potency [1] 24.4 µM and 34.7 µM | Potency [3] 49 µM | Potency [5] 15.4 µM and 17.4 µM | Potency [6] 13.7 µM | Potency [8] 6.88 µM and 5.49 µM

CNC(=O)c1ccccc1Sc1ccc2c(/C=C/c3ccccn3)n[nH]c2c1
inactive: Potency [1] | Potency [2] | Potency [3] | Potency [4] | Potency [7] | Potency [9] | Potency [10] | Potency [14]
active: Potency [5] 7.56 µM | Potency [15] 13.3 µM

CCOC(=O)Cn1cccc1-c1nc(-c2ccc(OC)cc2)c(-c2ccc(OC)cc2)s1
inactive: Potency [1] | Potency [2] | Potency [3] | Potency [4] | Potency [5] | Potency [6] | Potency [7] | Potency [8] | Potency [9] | Potency [10] | Potency [11] | Potency [16] | Potency [17] | Potency [12] | Potency [13] | Potency [15] | Potency [18] | Potency [14]

CC[N+](CC)(CC)CCOC(=O)C(C1CCCC1)C1CCCC1
inactive: Potency [1] | Potency [2] | Potency [3] | Potency [4] | Potency [19] | Potency [6] | Potency [7] | Potency [8] | Potency [9] | Potency [10] | PLD induction [17] 0.0817% [at 7.66 µM] | Potency [12] | Potency [13] | Potency [15] | Potency [14]

CCCCCCCCCCCCOCCOCCOCCOCCOCCOCCOCCOCCOCCO
inactive: Potency [2] | Potency [8] | Potency [17] | Potency [12] | Potency [13] | Potency [15] | Potency [18] | Potency [14]
active: Potency [1] 10.7 µM | Potency [3] 23.9 µM | Potency [4] 16.9 µM | Potency [5] 5.35 µM | Potency [6] 10.7 µM | Potency [7] 12 µM | Potency [10] 13.3 µM | Potency [11] 21.1 µM | Potency [16] 6.68 µM

CC/C=C\CCCCCO
inactive: Potency [1] | Potency [2] | Potency [4] | Potency [19] | Potency [5] | Potency [6] | Potency [7] | Potency [8] | Potency [9] | Potency [10] | Potency [11] | Potency [12] | Potency [13] | Potency [15] | Potency [18] | Potency [14]

CCCC(=O)OC(C)(C)Cc1ccccc1
inactive: Potency [1] | Potency [2] | Potency [4] | Potency [19] | Potency [5] | Potency [6] | Potency [7] | Potency [8] | Potency [9] | Potency [10] | Potency [11] | Potency [12] | Potency [13] | Potency [15] | Potency [18] | Potency [14]

O=[N+]([O-])c1ccc(F)c(Cl)c1
inactive: Potency [1] | Potency [2] | Potency [4] | Potency [19] | Potency [5] | Potency [6] | Potency [7] | Potency [8] | Potency [9] | Potency [10] | Potency [11] | Potency [12] | Potency [13] | Potency [15] | Potency [18] | Potency [14]

Nc1ccc(NCCO)c([N+](=O)[O-])c1
inactive: Potency [1] | Potency [2] | Potency [4] | Potency [19] | Potency [5] | Potency [6] | Potency [7] | Potency [8] | Potency [9] | Potency [12] | Potency [13] | Potency [14]

Cc1cc(-n2nc3ccc(Cl)cc3n2)c(O)c(C(C)(C)C)c1
inactive: Potency [1] | Potency [2] | Potency [4] | Potency [19] | Potency [5] | Potency [6] | Potency [7] | Potency [8] | Potency [9] | Potency [10] | Potency [11] | Potency [17] | Potency [12] | Potency [13] | Potency [15] | Potency [18] | Potency [14]
